# Legend:
# Assay in all cases: DAPPL (digital affinity profiling via proximity ligation, sequencing); 10 mM Tris-HCl pH 7.5, 50 mM NaCl, 1 mM DTT, 4% glycerol, room temperature, 30 min; GST-TFs on glutathione beads, 16-mer random dsDNA library, 0.1% formaldehyde crosslink after washing; high values mean tight binding
# FLI1 = target: T1, FLI1 (Homo sapiens, UniProt Q01543 1-452); details: protein: recombinant; tags: N-terminal GST; dsDNA, one strand shown
# T1 sequence: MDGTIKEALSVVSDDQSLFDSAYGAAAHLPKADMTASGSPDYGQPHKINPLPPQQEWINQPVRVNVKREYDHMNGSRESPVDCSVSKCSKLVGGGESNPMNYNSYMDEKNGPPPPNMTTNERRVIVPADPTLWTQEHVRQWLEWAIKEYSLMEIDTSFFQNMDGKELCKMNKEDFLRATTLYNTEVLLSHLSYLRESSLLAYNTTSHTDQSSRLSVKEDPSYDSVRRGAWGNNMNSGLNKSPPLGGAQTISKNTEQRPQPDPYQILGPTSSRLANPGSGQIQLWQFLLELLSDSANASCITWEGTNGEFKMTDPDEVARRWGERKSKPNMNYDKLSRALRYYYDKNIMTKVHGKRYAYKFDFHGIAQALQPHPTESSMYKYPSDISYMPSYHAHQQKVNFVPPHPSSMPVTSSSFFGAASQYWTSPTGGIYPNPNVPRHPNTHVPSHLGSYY
# Method in brief: (§1)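 Binding signal is given per hexamer as its read frequency for a factor divided by its frequency in the tag-only sample. GST-fused human transcription factors were expressed in yeast, captured on glutathione beads, barcoded with DNA and pooled with that sample, then incubated with 200 nmole of a 16-mer random double-stranded DNA library in Tris/NaCl/DTT/glycerol buffer for 30 min at room temperature. The pools were then washed, crosslinked, proximity-ligated, amplified by PCR and sequenced on an Illumina NextSeq500.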
# ELK1 = target: T2, ELK1 (Homo sapiens, UniProt P19419 1-428); details: protein: recombinant; tags: N-terminal GST; dsDNA, one strand shown
# T2 sequence: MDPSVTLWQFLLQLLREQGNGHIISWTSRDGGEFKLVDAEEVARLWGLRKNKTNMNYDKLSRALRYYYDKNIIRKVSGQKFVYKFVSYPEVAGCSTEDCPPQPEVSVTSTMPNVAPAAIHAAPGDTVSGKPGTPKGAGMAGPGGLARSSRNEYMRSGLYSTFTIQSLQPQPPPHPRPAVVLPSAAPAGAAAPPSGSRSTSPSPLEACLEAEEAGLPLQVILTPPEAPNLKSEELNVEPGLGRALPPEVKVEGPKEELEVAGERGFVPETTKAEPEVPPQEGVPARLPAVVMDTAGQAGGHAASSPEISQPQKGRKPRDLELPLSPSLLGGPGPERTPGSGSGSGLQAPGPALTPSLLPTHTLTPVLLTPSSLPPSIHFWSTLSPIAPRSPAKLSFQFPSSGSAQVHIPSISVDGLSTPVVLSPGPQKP
# Method in brief: as §1
# GABPA = target: T3, GABPA (Homo sapiens, UniProt Q06546 1-454); details: protein: recombinant; tags: N-terminal GST; dsDNA, one strand shown
# T3 sequence: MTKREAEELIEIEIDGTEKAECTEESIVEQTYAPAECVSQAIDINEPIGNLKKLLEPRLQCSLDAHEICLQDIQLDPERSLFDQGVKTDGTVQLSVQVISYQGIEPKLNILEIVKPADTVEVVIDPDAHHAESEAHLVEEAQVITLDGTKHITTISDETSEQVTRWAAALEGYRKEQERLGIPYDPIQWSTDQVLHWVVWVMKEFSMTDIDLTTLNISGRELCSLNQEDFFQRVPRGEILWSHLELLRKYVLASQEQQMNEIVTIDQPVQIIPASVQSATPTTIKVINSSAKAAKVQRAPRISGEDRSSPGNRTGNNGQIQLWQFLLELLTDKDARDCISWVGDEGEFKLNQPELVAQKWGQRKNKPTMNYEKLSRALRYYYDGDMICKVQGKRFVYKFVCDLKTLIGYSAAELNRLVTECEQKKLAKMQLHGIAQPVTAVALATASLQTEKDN
# Method in brief: as §1
# ERG = target: T4, ERG (Homo sapiens, UniProt P11308 1-479); details: protein: recombinant; tags: N-terminal GST; dsDNA, one strand shown
# T4 sequence: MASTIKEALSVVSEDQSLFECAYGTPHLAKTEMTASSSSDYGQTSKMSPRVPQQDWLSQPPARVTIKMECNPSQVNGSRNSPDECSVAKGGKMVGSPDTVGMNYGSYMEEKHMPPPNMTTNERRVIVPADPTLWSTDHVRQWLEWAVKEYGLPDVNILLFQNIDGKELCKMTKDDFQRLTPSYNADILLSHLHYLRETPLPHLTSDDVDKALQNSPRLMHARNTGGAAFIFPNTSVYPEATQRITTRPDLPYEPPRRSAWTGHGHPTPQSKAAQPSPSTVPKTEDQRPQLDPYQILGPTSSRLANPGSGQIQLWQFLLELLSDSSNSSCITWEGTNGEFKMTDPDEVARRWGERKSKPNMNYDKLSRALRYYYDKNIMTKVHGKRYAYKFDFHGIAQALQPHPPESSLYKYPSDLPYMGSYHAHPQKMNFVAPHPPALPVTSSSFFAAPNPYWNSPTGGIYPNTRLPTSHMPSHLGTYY
# Method in brief: as §1
# ELF1 = ELF1 (Homo sapiens, UniProt P32519 1-619); details: protein: recombinant; tags: N-terminal GST; dsDNA, one strand shown
# Method in brief: as §1
# EHF = target: T5, EHF (Homo sapiens, UniProt Q9NZC4 1-300); details: protein: recombinant; tags: N-terminal GST; dsDNA, one strand shown
# T5 sequence: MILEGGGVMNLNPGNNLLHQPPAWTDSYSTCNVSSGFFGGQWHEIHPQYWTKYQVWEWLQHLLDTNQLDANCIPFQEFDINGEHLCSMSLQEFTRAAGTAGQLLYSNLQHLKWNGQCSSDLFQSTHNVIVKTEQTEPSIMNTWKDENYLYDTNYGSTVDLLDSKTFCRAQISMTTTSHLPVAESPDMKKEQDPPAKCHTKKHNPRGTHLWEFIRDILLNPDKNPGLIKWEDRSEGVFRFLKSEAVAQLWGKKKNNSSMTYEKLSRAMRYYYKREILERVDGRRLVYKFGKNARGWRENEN
# Method in brief: as §1
# SPI1 = SPI1 (Homo sapiens, UniProt P17947 1-270); details: protein: recombinant; tags: N-terminal GST; dsDNA, one strand shown
# Method in brief: as §1
# SPIB = SPIB (Homo sapiens, UniProt Q01892 1-262); details: protein: recombinant; tags: N-terminal GST; dsDNA, one strand shown
# Method in brief: as §1
# ELK3 = target: T6, ELK3 (Homo sapiens, UniProt P41970 1-407); details: protein: recombinant; tags: N-terminal GST; dsDNA, one strand shown
# T6 sequence: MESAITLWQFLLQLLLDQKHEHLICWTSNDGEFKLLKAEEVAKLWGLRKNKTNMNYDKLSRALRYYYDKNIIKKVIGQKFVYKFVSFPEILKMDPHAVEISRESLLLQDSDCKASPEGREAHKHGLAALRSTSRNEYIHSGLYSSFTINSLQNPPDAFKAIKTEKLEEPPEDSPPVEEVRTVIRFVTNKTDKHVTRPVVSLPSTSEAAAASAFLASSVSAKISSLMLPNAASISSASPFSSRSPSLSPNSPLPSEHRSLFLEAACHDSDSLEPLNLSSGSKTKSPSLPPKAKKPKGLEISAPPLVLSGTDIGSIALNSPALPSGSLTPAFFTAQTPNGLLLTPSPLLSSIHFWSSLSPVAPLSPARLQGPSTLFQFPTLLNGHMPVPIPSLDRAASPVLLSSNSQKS
# Method in brief: as §1
# FEV = target: T7, FEV (Homo sapiens, UniProt Q99581 1-238); details: protein: recombinant; tags: N-terminal GST; dsDNA, one strand shown
# T7 sequence: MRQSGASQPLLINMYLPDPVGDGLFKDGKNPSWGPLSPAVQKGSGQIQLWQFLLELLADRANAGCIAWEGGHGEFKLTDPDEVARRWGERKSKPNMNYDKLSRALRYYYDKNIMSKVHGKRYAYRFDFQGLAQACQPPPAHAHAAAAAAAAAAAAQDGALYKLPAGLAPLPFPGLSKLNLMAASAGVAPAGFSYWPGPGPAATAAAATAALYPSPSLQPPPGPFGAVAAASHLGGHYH
# Method in brief: as §1
# ETV5 = ETV5 (Homo sapiens, UniProt P41161 1-510); details: protein: recombinant; tags: N-terminal GST; dsDNA, one strand shown
# Method in brief: as §1
# HSF1 = HSF1 (Homo sapiens, UniProt Q00613 1-529); details: protein: recombinant; tags: N-terminal GST; chain copies: 3; dsDNA, one strand shown
# Method in brief: as §1
# ELF4 = ELF4 (Homo sapiens, UniProt Q99607 1-663); details: protein: recombinant; tags: N-terminal GST; dsDNA, one strand shown
# Method in brief: as §1
# ELK4 = target: T8, ELK4 (Homo sapiens, UniProt P28324-2 1-405); details: protein: recombinant; tags: N-terminal GST; dsDNA, one strand shown
# T8 sequence: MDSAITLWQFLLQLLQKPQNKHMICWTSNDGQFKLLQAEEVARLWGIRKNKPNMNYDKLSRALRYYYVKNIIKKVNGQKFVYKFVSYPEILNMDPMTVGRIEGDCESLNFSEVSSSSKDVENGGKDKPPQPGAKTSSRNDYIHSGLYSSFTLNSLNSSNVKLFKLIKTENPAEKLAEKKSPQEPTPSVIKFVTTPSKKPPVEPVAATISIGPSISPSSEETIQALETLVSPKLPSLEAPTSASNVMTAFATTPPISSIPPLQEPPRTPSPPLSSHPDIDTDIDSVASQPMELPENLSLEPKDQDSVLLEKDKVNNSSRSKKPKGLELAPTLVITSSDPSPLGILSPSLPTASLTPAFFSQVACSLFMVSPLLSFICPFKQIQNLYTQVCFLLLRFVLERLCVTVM
# Method in brief: as §1
# ETV2 = target: T9, ETV2 (Homo sapiens, UniProt O00321 1-342); details: protein: recombinant; tags: N-terminal GST; dsDNA, one strand shown
# T9 sequence: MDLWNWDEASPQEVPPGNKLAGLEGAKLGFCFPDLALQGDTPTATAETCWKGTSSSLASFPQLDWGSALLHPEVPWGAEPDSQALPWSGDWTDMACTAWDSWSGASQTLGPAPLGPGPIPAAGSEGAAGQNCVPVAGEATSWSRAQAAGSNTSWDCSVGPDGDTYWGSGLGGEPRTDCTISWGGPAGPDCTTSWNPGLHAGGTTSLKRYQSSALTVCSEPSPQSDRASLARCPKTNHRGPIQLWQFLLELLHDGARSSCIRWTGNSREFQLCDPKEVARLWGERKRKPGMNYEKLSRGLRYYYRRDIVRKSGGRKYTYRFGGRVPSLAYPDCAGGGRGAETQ
# Method in brief: as §1
# ELF3 = target: T10, ELF3 (Homo sapiens, UniProt P78545 1-371); details: protein: recombinant; tags: N-terminal GST; dsDNA, one strand shown
# T10 sequence: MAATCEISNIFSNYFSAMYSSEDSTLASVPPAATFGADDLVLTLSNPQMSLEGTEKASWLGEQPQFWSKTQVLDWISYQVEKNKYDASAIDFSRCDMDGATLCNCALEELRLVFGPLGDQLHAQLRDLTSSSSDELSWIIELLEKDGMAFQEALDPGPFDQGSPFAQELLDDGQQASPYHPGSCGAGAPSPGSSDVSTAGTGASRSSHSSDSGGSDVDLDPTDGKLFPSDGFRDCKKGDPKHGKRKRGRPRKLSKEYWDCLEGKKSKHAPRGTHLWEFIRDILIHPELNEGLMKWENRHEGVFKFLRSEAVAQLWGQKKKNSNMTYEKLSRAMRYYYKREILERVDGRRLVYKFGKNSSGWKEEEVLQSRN
# Method in brief: as §1
# CRX = CRX (Homo sapiens, UniProt O43186 1-299); details: protein: recombinant; tags: N-terminal GST; dsDNA, one strand shown
# Method in brief: as §1
# ETV1 = ETV1 (Homo sapiens, UniProt P50549 1-477); details: protein: recombinant; tags: N-terminal GST; dsDNA, one strand shown
# Method in brief: as §1
# CRX, sequence (O43186 whole entry): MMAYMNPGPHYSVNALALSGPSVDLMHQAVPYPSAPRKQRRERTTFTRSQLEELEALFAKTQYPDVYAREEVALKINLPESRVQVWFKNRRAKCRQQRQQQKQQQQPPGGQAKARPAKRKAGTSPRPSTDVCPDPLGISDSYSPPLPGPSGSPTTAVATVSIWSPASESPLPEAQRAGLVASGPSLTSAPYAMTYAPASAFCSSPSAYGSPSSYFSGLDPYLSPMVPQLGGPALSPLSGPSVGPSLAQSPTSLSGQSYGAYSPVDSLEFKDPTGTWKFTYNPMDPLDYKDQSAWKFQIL
# ETV5, sequence (P41161 whole entry): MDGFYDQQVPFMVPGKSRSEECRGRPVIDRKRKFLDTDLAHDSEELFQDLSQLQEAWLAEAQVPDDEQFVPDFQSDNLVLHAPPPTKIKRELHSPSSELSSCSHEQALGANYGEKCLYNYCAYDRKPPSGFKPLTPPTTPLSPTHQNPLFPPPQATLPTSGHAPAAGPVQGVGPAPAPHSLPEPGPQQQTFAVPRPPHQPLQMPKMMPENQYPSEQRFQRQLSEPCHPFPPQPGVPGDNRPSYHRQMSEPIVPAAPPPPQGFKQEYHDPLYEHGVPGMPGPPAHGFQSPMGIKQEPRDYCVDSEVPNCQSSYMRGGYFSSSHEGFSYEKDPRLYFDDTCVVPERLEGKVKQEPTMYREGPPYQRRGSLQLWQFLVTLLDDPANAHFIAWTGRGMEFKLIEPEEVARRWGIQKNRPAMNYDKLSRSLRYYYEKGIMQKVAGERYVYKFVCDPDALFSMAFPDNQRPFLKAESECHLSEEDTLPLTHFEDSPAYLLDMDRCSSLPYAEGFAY
# HSF1, sequence (Q00613 whole entry): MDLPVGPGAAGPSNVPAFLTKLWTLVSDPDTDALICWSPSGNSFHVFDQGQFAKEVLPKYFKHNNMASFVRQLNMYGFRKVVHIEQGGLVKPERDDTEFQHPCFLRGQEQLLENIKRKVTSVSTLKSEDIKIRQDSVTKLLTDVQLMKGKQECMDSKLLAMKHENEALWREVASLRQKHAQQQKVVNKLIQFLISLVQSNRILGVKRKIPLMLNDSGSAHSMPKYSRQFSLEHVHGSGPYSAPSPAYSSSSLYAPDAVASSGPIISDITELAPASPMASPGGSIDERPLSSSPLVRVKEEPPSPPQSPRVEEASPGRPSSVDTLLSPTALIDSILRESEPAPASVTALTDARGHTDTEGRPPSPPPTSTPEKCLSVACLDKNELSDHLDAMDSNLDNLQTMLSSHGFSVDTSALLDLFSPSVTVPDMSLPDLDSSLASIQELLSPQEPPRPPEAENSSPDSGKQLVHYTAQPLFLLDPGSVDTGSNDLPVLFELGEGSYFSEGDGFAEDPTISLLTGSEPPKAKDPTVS
# ETV1, sequence (P50549 whole entry): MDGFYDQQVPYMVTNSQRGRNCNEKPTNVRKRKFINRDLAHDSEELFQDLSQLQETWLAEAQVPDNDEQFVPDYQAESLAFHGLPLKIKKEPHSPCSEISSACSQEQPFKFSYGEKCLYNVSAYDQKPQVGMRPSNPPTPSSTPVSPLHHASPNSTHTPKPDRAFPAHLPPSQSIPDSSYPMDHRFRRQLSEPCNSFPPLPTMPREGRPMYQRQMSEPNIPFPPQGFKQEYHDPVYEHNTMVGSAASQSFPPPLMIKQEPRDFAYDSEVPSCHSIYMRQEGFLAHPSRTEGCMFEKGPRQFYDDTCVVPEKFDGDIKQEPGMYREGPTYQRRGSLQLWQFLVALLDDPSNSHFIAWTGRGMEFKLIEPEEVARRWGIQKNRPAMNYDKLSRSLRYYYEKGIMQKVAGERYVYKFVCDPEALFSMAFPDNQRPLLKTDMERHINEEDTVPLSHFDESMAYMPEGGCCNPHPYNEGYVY
# ELF4, sequence (Q99607 whole entry): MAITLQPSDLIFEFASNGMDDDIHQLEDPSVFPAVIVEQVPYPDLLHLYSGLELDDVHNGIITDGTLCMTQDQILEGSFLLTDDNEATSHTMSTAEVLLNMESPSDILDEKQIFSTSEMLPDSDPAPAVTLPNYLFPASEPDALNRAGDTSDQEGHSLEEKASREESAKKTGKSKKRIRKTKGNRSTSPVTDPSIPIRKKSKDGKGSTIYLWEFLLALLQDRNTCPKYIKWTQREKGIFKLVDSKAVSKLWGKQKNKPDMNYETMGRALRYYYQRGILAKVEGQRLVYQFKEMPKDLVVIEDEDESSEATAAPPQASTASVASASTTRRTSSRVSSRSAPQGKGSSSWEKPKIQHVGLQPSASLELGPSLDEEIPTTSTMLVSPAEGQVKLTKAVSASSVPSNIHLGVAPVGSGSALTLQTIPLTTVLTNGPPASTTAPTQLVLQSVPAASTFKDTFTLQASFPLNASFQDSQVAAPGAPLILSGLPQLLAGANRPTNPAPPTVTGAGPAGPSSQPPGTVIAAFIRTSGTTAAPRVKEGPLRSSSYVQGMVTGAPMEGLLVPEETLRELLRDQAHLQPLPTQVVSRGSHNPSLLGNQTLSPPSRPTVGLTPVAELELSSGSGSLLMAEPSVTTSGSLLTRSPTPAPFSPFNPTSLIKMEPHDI
# SPIB, sequence (Q01892 whole entry): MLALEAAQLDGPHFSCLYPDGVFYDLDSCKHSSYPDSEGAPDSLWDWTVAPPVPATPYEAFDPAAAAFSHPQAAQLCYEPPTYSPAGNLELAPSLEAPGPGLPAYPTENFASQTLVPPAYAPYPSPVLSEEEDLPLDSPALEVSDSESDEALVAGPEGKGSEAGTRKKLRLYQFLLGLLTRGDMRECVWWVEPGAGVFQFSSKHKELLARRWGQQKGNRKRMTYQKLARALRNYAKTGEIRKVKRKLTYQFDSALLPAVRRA
# ELF1, sequence (P32519 whole entry): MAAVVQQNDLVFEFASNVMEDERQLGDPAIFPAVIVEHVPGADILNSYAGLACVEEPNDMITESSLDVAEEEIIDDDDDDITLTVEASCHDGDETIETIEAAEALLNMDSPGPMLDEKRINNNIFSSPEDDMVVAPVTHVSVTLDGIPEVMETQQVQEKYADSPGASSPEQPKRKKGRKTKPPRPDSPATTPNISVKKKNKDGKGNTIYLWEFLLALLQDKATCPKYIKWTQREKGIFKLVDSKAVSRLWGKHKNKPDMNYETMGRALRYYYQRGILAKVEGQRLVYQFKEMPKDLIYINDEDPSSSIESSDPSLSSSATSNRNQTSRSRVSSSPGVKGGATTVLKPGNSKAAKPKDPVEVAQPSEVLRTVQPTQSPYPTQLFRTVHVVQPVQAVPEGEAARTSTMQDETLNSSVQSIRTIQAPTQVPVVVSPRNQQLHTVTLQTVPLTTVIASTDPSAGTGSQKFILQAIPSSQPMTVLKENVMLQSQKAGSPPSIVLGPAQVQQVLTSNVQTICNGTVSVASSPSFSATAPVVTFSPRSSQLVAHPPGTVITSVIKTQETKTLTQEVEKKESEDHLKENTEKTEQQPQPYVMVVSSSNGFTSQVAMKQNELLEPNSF
sequence,measurement,setting,value
TACATT,binding signal,FLI1,"1.32 fold enrichment (6-mer frequency, TF over GST control)"
same,binding signal,ELK1,"1.17 fold enrichment (6-mer frequency, TF over GST control)"
same,binding signal,GABPA,"1.23 fold enrichment (6-mer frequency, TF over GST control)"
same,binding signal,ERG,"1.21 fold enrichment (6-mer frequency, TF over GST control)"
same,binding signal,ELF1,"1.26 fold enrichment (6-mer frequency, TF over GST control)"
same,binding signal,EHF,"1.19 fold enrichment (6-mer frequency, TF over GST control)"
same,binding signal,SPI1,"1.14 fold enrichment (6-mer frequency, TF over GST control)"
same,binding signal,SPIB,"1.29 fold enrichment (6-mer frequency, TF over GST control)"
same,binding signal,ELK3,"1.23 fold enrichment (6-mer frequency, TF over GST control)"
same,binding signal,FEV,"1.19 fold enrichment (6-mer frequency, TF over GST control)"
same,binding signal,ETV5,"1.21 fold enrichment (6-mer frequency, TF over GST control)"
same,binding signal,HSF1,"1.25 fold enrichment (6-mer frequency, TF over GST control)"
same,binding signal,ELF4,"1.24 fold enrichment (6-mer frequency, TF over GST control)"
same,binding signal,ELK4,"1.09 fold enrichment (6-mer frequency, TF over GST control)"
same,binding signal,ETV2,"1.17 fold enrichment (6-mer frequency, TF over GST control)"
same,binding signal,ELF3,"1.11 fold enrichment (6-mer frequency, TF over GST control)"
same,binding signal,CRX,"1.25 fold enrichment (6-mer frequency, TF over GST control)"
same,binding signal,ETV1,"1.16 fold enrichment (6-mer frequency, TF over GST control)"

# — publication PMC7862700, “An all-to-all approach to the identification of sequence-specific readers for epigenetic DNA modifications on cytosine”
